Assay results from PubChem BioAssay.
Active and inactive are the calls of the source.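 The calls were made as follows, unless noted: active = fluorescence slope higher than the sample average by over 3 SD (cut at about -0.22 in these data, passing the limit was not always enough); inactive = the rest.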

Biological target: Voltage-gated potassium channel subunit beta-2 (Rattus norvegicus) (UniProt P62483)
Test: inhibitors of rat Kvbeta2 reductase activity – biochemical, NADPH fluorescence, primary screen (AID 622);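 also: slope of raw intensity against log time taken from 70 to 1610 s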
Settings: recombinant KvBeta, 4-cyanobenzaldehyde reduction, at 10 µM, hits give high values

Voltage-gated potassium channel subunit beta-2 (Rattus norvegicus), sequence (P62483 whole entry, looked up): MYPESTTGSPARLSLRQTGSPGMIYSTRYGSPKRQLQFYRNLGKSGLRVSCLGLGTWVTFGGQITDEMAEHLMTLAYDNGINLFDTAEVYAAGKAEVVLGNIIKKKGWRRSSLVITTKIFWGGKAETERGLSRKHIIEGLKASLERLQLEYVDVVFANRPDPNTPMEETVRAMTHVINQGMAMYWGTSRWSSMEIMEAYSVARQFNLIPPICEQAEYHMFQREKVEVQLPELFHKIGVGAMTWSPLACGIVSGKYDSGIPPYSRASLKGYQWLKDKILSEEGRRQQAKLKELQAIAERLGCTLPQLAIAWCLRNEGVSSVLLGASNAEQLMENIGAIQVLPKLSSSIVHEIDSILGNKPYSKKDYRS

Fluorescence slope, inactive:
CCOc1cccc(N2C(=O)CC(N(CCc3ccc(OC)c(OC)c3)C(=O)CC)C2=O)c1 (stereo not given) -0.453, CCOC(=O)CNC(=O)CNC(=O)c1ccc(OCC(C)C)cc1 -0.458, COc1cc(C(=O)Nc2ccc(O)cc2C(=O)O)ccc1OC(C)=O -0.547, Cc1cc(C)n(CC2CC(=O)N(c3ccc(F)c(Cl)c3)C2=O)n1 (stereo not given) -0.314, COC(=O)c1ccc(C2/C(=C(\O)c3cccc(OC)c3)C(=O)C(=O)N2CCCN(C)C)cc1 (stereo not given) -0.524, CCCC(CCC(=O)Nc1ccc(C(=O)OCC)cc1)C(=O)O (stereo not given) -0.484, C=C(C)CSc1nc(N)c2c3c(sc2n1)CCC3 -0.451, CCCCOC(=O)CCc1nc2ccccc2[nH]1 -0.484, CCc1nc2c(sc3nc(N4CCOCC4)c4c(c32)CC(C)(C)OC4)c(=O)o1 -0.479, COc1ccccc1-n1c(N)c(C(=O)NCC2CCCO2)c2nc3ccccc3nc21 (stereo not given) -0.0437, CCC(=O)NC1(C(F)(F)F)C(=O)Nc2c1c(=O)[nH]c(=O)n2Cc1ccco1 (stereo not given) -0.497, Cn1c(=O)[nH]c2cc(Cl)cnc21 -0.492, O=C(COc1ccc(-c2nnc(N3CCCCC3)c3ccccc23)cc1)N1CCCCC1 -0.487, Cc1cccc(-c2nc(C#N)c(NC3CCCCC3)o2)c1 -0.492, CCCCSc1nnc2n(CCc3ccccc3)c(=O)c3c4c(sc3n12)COC(C)(C)C4 -0.334, CCCCc1nc(NCC2CCCO2)c(C#N)c2c1COC(C)(C)C2 (stereo not given) -0.509, Clc1ccc(-n2ncc3c(N4CCCC4)ncnc32)cc1 -0.411, COCCOC(=O)c1c(C)oc2ccc(OC(=O)COc3c(F)c(F)c(F)c(F)c3F)cc12 -0.461, CCc1cc(=O)oc2cc(C)c(CN3CCCC3)c(O)c12 -0.444, O=c1[nH]c2sc3c(c2c(=O)n1Cc1ccccc1)CCC3 -0.453, CCOC(=O)CCNc1n[nH]c(=O)[nH]c1=O -0.497, COc1ccc(C2C=C(c3ccc(C)cc3)Nc3ncnn32)cc1 (stereo not given) -0.0165, CCc1nc(N2CCOCC2)c(C#N)c2c1CCCC2 -0.482, COc1ccccc1C1/C(=C(/O)c2ccc(C)cc2)C(=O)C(=O)N1CCN1CCOCC1 (stereo not given) -0.506, N#CC(C#N)C(c1ccsc1)c1c(-c2ccccc2)[nH][nH]c1=O (stereo not given) -0.495, O=C(c1ccc(=O)oc1)N1CCN(C(c2ccccc2)c2ccccc2)CC1 -0.474, Nc1ccc2c3c(cccc13)CC2 -0.281, COCCNC(=O)C(C#N)c1nc2ccccc2nc1N1CCN(Cc2ccc3c(c2)OCO3)CC1 (stereo not given) -0.474, Cc1ccc(Cn2ncc3c(N4CCN(Cc5ccc(Cl)cc5)CC4)ncnc32)cc1 -0.368, COC(=O)c1[nH]c2ccc(Cl)cc2c1NC(=O)C1CC1 -0.451, CCCOc1ccccc1C(=O)NCCCC(=O)O -0.447, CCCOc1cccc(C2/C(=C(/O)c3ccc(F)cc3)C(=O)C(=O)N2CCN(C)C)c1 (stereo not given) -0.478, CCN(CC)c1nc(C)c2c(c1C#N)CC(C)(C)OC2 -0.462, CCC(=O)N(Cc1cccs1)C1CCOC(C)(C)C1 (stereo not given) -0.389, CCC(=O)Nc1c(C#N)c2nc3ccccc3nc2n1C1CCCCC1 -0.342, O=C(CN1C(=O)c2ccccc2S1(=O)=O)NCCSCc1ccco1 -0.457, CC12CN3CC(C)(CN(C1)C3c1ccc(Br)cc1O)C2 (stereo not given) -0.472, Clc1ccc(COc2ccccn2)c(Cl)c1 -0.387, CC1(C)NC(=O)N(CC(O)COc2cc3ccccc3cc2C(=O)N2CCCCC2)C1=O (stereo not given) -0.383, Cc1ccc(N(CN2C(=O)C3CC=CCC3C2=O)C(=O)c2ccco2)cc1Cl (stereo not given) -0.453

Biological target: Voltage-gated potassium channel subunit beta-2 (Rattus norvegicus) (UniProt P62483)
Test: enhancers of rat Kvbeta2 NADPH turnover – biochemical, NADPH fluorescence, primary screen (AID 623;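 active = NADPH fluorescence slope more negative than the mean of all samples by about 3 SD, 99.7% confidence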;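 also: fluorescence intensity change per second fitted from 20 to 320 s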)
Settings: Recombinant KvBeta, NADPH fluorescence decrease slope, 10 min; at 10 µM; hits give low values

NADPH fluorescence slope, inactive:
CCOc1cccc(N2C(=O)CC(N(CCc3ccc(OC)c(OC)c3)C(=O)CC)C2=O)c1 (stereo not given) -1.2e-05, CCOC(=O)CNC(=O)CNC(=O)c1ccc(OCC(C)C)cc1 -5.4e-05, COc1cc(C(=O)Nc2ccc(O)cc2C(=O)O)ccc1OC(C)=O -6.2e-05, Cc1cc(C)n(CC2CC(=O)N(c3ccc(F)c(Cl)c3)C2=O)n1 (stereo not given) 1.8e-05, COC(=O)c1ccc(C2/C(=C(\O)c3cccc(OC)c3)C(=O)C(=O)N2CCCN(C)C)cc1 (stereo not given) -1.5e-05, CCCC(CCC(=O)Nc1ccc(C(=O)OCC)cc1)C(=O)O (stereo not given) -4.5e-05, C=C(C)CSc1nc(N)c2c3c(sc2n1)CCC3 -0.000115, CCCCOC(=O)CCc1nc2ccccc2[nH]1 -5.5e-05, CCc1nc2c(sc3nc(N4CCOCC4)c4c(c32)CC(C)(C)OC4)c(=O)o1 -8.3e-05, COc1ccccc1-n1c(N)c(C(=O)NCC2CCCO2)c2nc3ccccc3nc21 (stereo not given) 2e-05, CCC(=O)NC1(C(F)(F)F)C(=O)Nc2c1c(=O)[nH]c(=O)n2Cc1ccco1 (stereo not given) -8.6e-05, Cn1c(=O)[nH]c2cc(Cl)cnc21 -3.9e-05, O=C(COc1ccc(-c2nnc(N3CCCCC3)c3ccccc23)cc1)N1CCCCC1 2e-05, Cc1cccc(-c2nc(C#N)c(NC3CCCCC3)o2)c1 -0.000119, CCCCSc1nnc2n(CCc3ccccc3)c(=O)c3c4c(sc3n12)COC(C)(C)C4 -6.5e-06, CCCCc1nc(NCC2CCCO2)c(C#N)c2c1COC(C)(C)C2 (stereo not given) -7.2e-05, Clc1ccc(-n2ncc3c(N4CCCC4)ncnc32)cc1 -5e-05, COCCOC(=O)c1c(C)oc2ccc(OC(=O)COc3c(F)c(F)c(F)c(F)c3F)cc12 -2.6e-05, CCc1cc(=O)oc2cc(C)c(CN3CCCC3)c(O)c12 -0.000155, O=c1[nH]c2sc3c(c2c(=O)n1Cc1ccccc1)CCC3 -0.000103, CCOC(=O)CCNc1n[nH]c(=O)[nH]c1=O -1.9e-05, COc1ccc(C2C=C(c3ccc(C)cc3)Nc3ncnn32)cc1 (stereo not given) -1.6e-05, CCc1nc(N2CCOCC2)c(C#N)c2c1CCCC2 -6.5e-05, COc1ccccc1C1/C(=C(/O)c2ccc(C)cc2)C(=O)C(=O)N1CCN1CCOCC1 (stereo not given) -4e-05, N#CC(C#N)C(c1ccsc1)c1c(-c2ccccc2)[nH][nH]c1=O (stereo not given) -6.9e-05, O=C(c1ccc(=O)oc1)N1CCN(C(c2ccccc2)c2ccccc2)CC1 -7.6e-05, Nc1ccc2c3c(cccc13)CC2 -2.2e-05, COCCNC(=O)C(C#N)c1nc2ccccc2nc1N1CCN(Cc2ccc3c(c2)OCO3)CC1 (stereo not given) -0.000128, Cc1ccc(Cn2ncc3c(N4CCN(Cc5ccc(Cl)cc5)CC4)ncnc32)cc1 -6.6e-05, COC(=O)c1[nH]c2ccc(Cl)cc2c1NC(=O)C1CC1 -5.4e-05, CCCOc1ccccc1C(=O)NCCCC(=O)O -6.8e-05, CCCOc1cccc(C2/C(=C(/O)c3ccc(F)cc3)C(=O)C(=O)N2CCN(C)C)c1 (stereo not given) -2.8e-05, CCN(CC)c1nc(C)c2c(c1C#N)CC(C)(C)OC2 -1.1e-05, CCC(=O)N(Cc1cccs1)C1CCOC(C)(C)C1 (stereo not given) -3e-05, CCC(=O)Nc1c(C#N)c2nc3ccccc3nc2n1C1CCCCC1 4.3e-06, O=C(CN1C(=O)c2ccccc2S1(=O)=O)NCCSCc1ccco1 -0.000137, CC12CN3CC(C)(CN(C1)C3c1ccc(Br)cc1O)C2 (stereo not given) -8.8e-05, Clc1ccc(COc2ccccn2)c(Cl)c1 -4.6e-05, CC1(C)NC(=O)N(CC(O)COc2cc3ccccc3cc2C(=O)N2CCCCC2)C1=O (stereo not given) 2.1e-06, Cc1ccc(N(CN2C(=O)C3CC=CCC3C2=O)C(=O)c2ccco2)cc1Cl (stereo not given) -1.3e-05
